Most compounds without a hit are left out; they make up all but 1.1% or so of the library.
AmpC detergent – qHTS Inhibitors of AmpC Beta-Lactamase (assay with detergent); P00811; Potency, µM (series often up to 114 µM), inactives show at the top dose activity change, negative = inhibition, hits mostly inhibitors; 0.041% of 370,000 active; AID 485294, 2010; AmpC hydrolysis of nitrocefin, absorbance 480 nm, 0.01% Triton;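 further: 0% = no-compound wells and -100% = no-enzyme wells; nearly all actives have a fitted effect of over 25% in size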
Target sequence (P00811 whole entry, looked up): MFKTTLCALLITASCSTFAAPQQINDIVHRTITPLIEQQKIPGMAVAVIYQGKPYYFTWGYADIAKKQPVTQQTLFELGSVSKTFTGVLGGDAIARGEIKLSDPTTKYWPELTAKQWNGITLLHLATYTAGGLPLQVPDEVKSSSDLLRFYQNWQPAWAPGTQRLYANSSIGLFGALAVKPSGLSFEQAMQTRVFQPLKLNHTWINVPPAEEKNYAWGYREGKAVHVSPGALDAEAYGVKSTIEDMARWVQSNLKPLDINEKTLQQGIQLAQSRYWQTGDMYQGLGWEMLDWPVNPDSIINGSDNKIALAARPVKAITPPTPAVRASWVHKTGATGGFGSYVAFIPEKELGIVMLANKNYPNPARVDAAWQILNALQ
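AmpC (5.3 nM in the dispensed reagent) in 20 mM phosphate pH 7.0 with 0.01% (detergent screen) or 0.0001% Triton X-100 was preincubated with compounds for 15 min at room temperature. Nitrocefin was then added from an 800 uM solution, and hydrolysis was followed at 480 nm.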
VACV Venus inh – qHTS for Stage-Specific Inhibitors of Vaccinia Orthopoxvirus: Venus Reporter Primary qHTS; AID 720580, 2013; 0.46% of 330,000 active; Potency, µM (titrated, usually from 36.5 µM), for inactives: top-dose activity change, negative = inhibition, usual class: inhibitors; Vaccinia virus Venus reporter expression, fluorescence; calls by dose curve; tested in A549 cells; further: nearly all actives have a fitted effect of over 30% in size
Vaccinia mCherry – qHTS for Stage-Specific Inhibitors of Vaccinia Orthopoxvirus: mCherry Reporter Primary qHTS. 0.63% of 310,000 active. Potency, µM (top dose mostly 36.5 µM), for inactives: at the highest dose activity change, negative = inhibition, hits mostly inhibitors. AID 720579, 2013. Vaccinia virus mCherry reporter infection, fluorescence; calls by dose curve; tested in A549 cells; further: nearly all actives have a fitted effect of over 35% in size
AmpC no deterg – qHTS Inhibitors of AmpC Beta-Lactamase (assay without detergent). Potency, µM (doses to about 57.1 µM), inactives show top-dose activity change, negative = inhibition, hits mostly inhibitors. AID 485341, 2010. 0.52% of 330,000 active. AmpC nitrocefin hydrolysis, absorbance 480 nm, 0.0001% Triton;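 further: plate controls were no compound for no effect and no enzyme for full effect; nearly all actives have a fitted effect of over 20% in size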
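20 mM phosphate pH 7.0 + 0.01% (detergent screen) or 0.0001% Triton X-100; 5.3 nM AmpC reagent; cpd preinc 15 min RT; nitrocefin (800 uM stock) to start; A480 q20 s × 4 min; Activity was normalised to no-enzyme and no-compound control wells.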
An asterisk follows results filed as active. Unless noted, the call rests on the fitted dose curve; in most records, active means well fitted curve in the direction sought with a large enough effect; inconclusive means small, poorly fitted or top-dose-only effect, or another doubt; inactive means no such curve, though single readings can be large; an effect the other way counts as inactive or inconclusive. Unless noted, on the % scale 0 is the no-effect control and ±100 the full control effect; potency means the concentration at half of the fitted maximal effect.

What do the screens show for `OCCN1CCN(Cc2ccc3c(c2)CN(Cc2ccc4ccccc4c2)CCO3)CC1`?
VACV Venus inh: 10.5%; Vaccinia mCherry: -11.3%

How did COc1cc(=O)n2c(c1C(=O)NCc1nonc1C)CCN(C(=O)c1cccc(C)c1C)CC2 do in these assays?
VACV Venus inh: 0.0%; Vaccinia mCherry: inactive

How did Cc1ccc(C)c(CN2CCC3(CCC(CNC(=O)c4ccnn4C)O3)CC2)c1 (stereo unspecified) do in these assays?
VACV Venus inh: -17.2%; Vaccinia mCherry: -18.4%

What do the screens show for `CCC(=O)Nc1nc2c(s1)COc1ccccc1-2`?
AmpC detergent: 3.5%; VACV Venus inh: -11.1%; Vaccinia mCherry: -18.3%; AmpC no deterg: 2.82µM*

How did Nc1ccn([C@@H]2O[C@H](CO)[C@@H](O)[C@@H]2O)c(=O)n1 do in these assays?
AmpC detergent: -11.3%; VACV Venus inh: inconclusive; Vaccinia mCherry: 0.501µM*; AmpC no deterg: -22.7%

How did O=C(N/N=C\c1c(O)ccc2ccccc12)c1ccc(O)cc1 do in these assays?
AmpC detergent: -17.9%; AmpC no deterg: -55.0%

Results for COc1ccc(NC(=O)c2cc(-c3cc(C)cc(C)c3O)n[nH]2)cc1Cl ?
AmpC detergent: -0.5%; AmpC no deterg: 11.2µM*

Results for COc1cccc(-c2sc3ccccc3c2-c2ccc(OCCN(C)C)cc2)c1 ?
VACV Venus inh: inconclusive; Vaccinia mCherry: 14.1µM*; AmpC no deterg: 140.9%

Results for COCCN1CCN(C(=O)c2cnn(-c3nccc(-c4ccccc4OC)n3)c2-c2ccco2)CC1 ?
VACV Venus inh: 20.0%; Vaccinia mCherry: -13.4%

Results for C1=C(c2ccc3c(c2)CN(Cc2cccn2-c2ncccn2)CCO3)Cc2ccccc21 ?
VACV Venus inh: -4.5%; Vaccinia mCherry: -11.3%

How did CCOc1ccccc1-c1c2cc(O)c(=O)cc-2oc2cc(O)c(O)cc12 do in these assays?
AmpC detergent: inconclusive; Vaccinia mCherry: inactive; AmpC no deterg: -55.3%

Results for CCC(c1ccc(O)c(O)c1)C(CC)c1ccc(O)c(O)c1 (stereo unspecified) ?
VACV Venus inh: -14.8%; Vaccinia mCherry: 3.16µM*

Results for O=S(=O)(c1ccccc1)N(CC(O)Cn1c2ccccc2c2ccccc21)c1ccccc1 (stereo unspecified) ?
AmpC detergent: 1.5%; VACV Venus inh: 10µM*; AmpC no deterg: -31.1%

What do the screens show for `O=[N+]([O-])c1cc(NS(=O)(=O)c2ccc(Cl)nc2)ccc1Cl`?
AmpC detergent: 0.0%; VACV Venus inh: -17.5%; Vaccinia mCherry: inconclusive; AmpC no deterg: -19.9%

Results for O=C1/C(=C\c2ccc(Cl)c(Cl)c2)CN(C(=O)CCN2CCOCC2)C/C1=C/c1ccc(Cl)c(Cl)c1 ?
VACV Venus inh: 11.2µM*; Vaccinia mCherry: inconclusive

Results for O=S(=O)(Nc1ccc(O)c2ccccc12)c1ccc(Br)cc1 ?
AmpC detergent: -3.2%; AmpC no deterg: 11.2µM*

What do the screens show for `Cc1ccccc1-c1nc(CN2CCC(C(=O)N3CCC(C(N)=O)CC3)CC2)c(C)o1`?
AmpC detergent: inconclusive; VACV Venus inh: -4.6%; Vaccinia mCherry: inactive; AmpC no deterg: 11.2µM*

Results for O=C(CSc1nc(-c2ccccc2)nc2c1Cc1ccccc1O2)Nc1ccc(C(=O)O)cc1 ?
AmpC detergent: inconclusive; VACV Venus inh: -4.6%; Vaccinia mCherry: -1.5%; AmpC no deterg: -28.5%

Results for CCN(CC)CCNC(=O)c1cc2c(-c3ccc(Cl)cc3)nn(C)c2s1 ?
AmpC detergent: inconclusive; VACV Venus inh: inconclusive; Vaccinia mCherry: inconclusive; AmpC no deterg: 112.5%

What do the screens show for `COCC(=O)Nc1cc(C(=O)N2CCc3ccccc3C2)c2c(c1)nc(-c1ccncc1)n2C`?
VACV Venus inh: -8.5%; Vaccinia mCherry: -10.2%

Results for Cc1nnc(SC(=O)N2c3ccccc3Sc3ccccc32)s1 ?
AmpC detergent: -0.6%; VACV Venus inh: inconclusive; Vaccinia mCherry: 10µM*; AmpC no deterg: 34.2%

What do the screens show for `N#CC(c1cccc(Cl)c1)c1ccc2c(C(F)(F)F)cc(C(F)(F)F)nc2n1` (stereo unspecified)?
AmpC detergent: 0.6%; VACV Venus inh: 2.24µM*

Results for COc1cc(CNc2ccc3[nH]c(=O)[nH]c3c2)cc(Br)c1OCc1ccccc1F ?
AmpC detergent: 0.1%; VACV Venus inh: inconclusive; Vaccinia mCherry: 6.31µM*; AmpC no deterg: -13.3%

Results for COc1ccc(O)c(/C=N/Nc2nc(Nc3ccccc3)nc(-n3nc(C)cc3C)n2)c1 ?
AmpC detergent: -8.5%; VACV Venus inh: 10µM*; AmpC no deterg: 38.8%

What do the screens show for `CCCn1nc2cc(C(=O)NCc3ccc4c(c3)OCO4)ccc2c1OCC`?
AmpC detergent: 0.1%; VACV Venus inh: -20.6%; Vaccinia mCherry: inactive; AmpC no deterg: -8.8%

Results for CCCOc1cccc(C(=O)Nc2cccnc2)c1 ?
AmpC detergent: inconclusive; VACV Venus inh: -12.5%; Vaccinia mCherry: 14.1µM*; AmpC no deterg: -8.3%

Results for O=C(COC(=O)c1cc([N+](=O)[O-])ccc1NCCO)Nc1cccc(S(=O)(=O)N2CCCC2)c1 ?
AmpC detergent: inconclusive; VACV Venus inh: -0.3%; Vaccinia mCherry: -16.5%; AmpC no deterg: 31.6µM*

How did COc1ccc(C[C@H](N)C(=O)N[C@H]2[C@@H](O)[C@H](n3cnc4c(N(C)C)ncnc43)O[C@@H]2CO)cc1 do in these assays?
AmpC detergent: -8.0%; VACV Venus inh: 1.58µM*; Vaccinia mCherry: 1.26µM*; AmpC no deterg: -11.5%

How did CC(=O)OC1C(O)C(C)OC(OC2C(OC(=O)C3CCC4C(C3)OC3(CC(OC(=O)/C=C/c5ccccc5)C(C)CO3)C43CO3)OC(C)C(O)C2OC(C)=O)C1O (stereo unspecified) do in these assays?
VACV Venus inh: 0.316µM*; Vaccinia mCherry: inconclusive

How did CN(C)c1ncnc2c1ncn2C1OC(CO)C(O)C1O (stereo unspecified) do in these assays?
AmpC detergent: -2.2%; VACV Venus inh: 10µM*; Vaccinia mCherry: 12.6µM*; AmpC no deterg: 143.5%

What do the screens show for `O=C(Cc1cccc(F)c1)NO`?
VACV Venus inh: -11.9%; Vaccinia mCherry: -10.3%

Screening data as filed in PubChem.
